# Hits are enriched below; roughly 21% of the tested compounds scored in any of these assays.
# Pf growth 96h – P. falciparum growth inhibition at 96 hours; P. falciparum luciferase reporter growth, 96 h; Potency, µM (titrated, usually from 28.7 µM), without a hit: at the highest dose activity change, negative = inhibition, actives largely listed as inhibitors; 6.9% of 320,000 active; AID 504834; also: potency is read from the fitted curve at half-maximal effect; % is scaled to controls: 0 for no effect and ±100 for the full control effect
#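 P. falciparum expressing integrated firefly luciferase, in erythrocytes at 2% hematocrit, 0.05% parasitemia, incubated with compounds 96 h at 37 C, 5% CO2. Growth inhibition read as loss of luminescence; two-generation exposure targets delayed-death apicoplast inhibitors.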
# NS1 inh – influenza NS1 inhibition. 0.4% of 270,000 active. AID 2326. Potency, µM (series often up to 46.1 µM), without a hit: at the highest dose activity, positive = more growth; calls by dose curve; also: potency is read from the fitted curve at half-maximal effect; actives are rising curves; nearly all actives have a fitted effect of over 50% in size
#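 A cell-based growth assay was used: compounds that relieve NS1-induced slow growth of budding yeast raise OD600. Assay medium was yeast nitrogen base with ammonium sulphate and -URA supplement, pH 6.0, with 2% galactose.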
# CHX counter – counter-screen for Shiga toxin inhibitors: cycloheximide protein synthesis inhibition. 12% of 300,000 active. cell reporter, cycloheximide protein synthesis inhibition counterscreen. AID 2314. max response, %; in the data active = max response mostly above about 13%, no sharp cut-off; inactive = mostly below about 14%; also: read at 38.3 µM for the half of the compounds with a filed dose; 0% is about no effect
# Pf growth 48h – P. falciparum growth inhibition at 48 hours (one generation); P. falciparum luciferase growth in erythrocytes, 48 h; Potency, µM (highest dose often 28.7 µM), for inactives: at the highest dose activity change, negative = inhibition, most hits filed as inhibitors; 5.9% of 310,000 active; AID 504832; also: potency is read from the fitted curve at half-maximal effect; % is scaled to controls: 0 for no effect and ±100 for the full control effect
#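 Luminescence readout; reporter = integrated firefly luciferase in P. falciparum. RBC culture at 2% hematocrit, 0.1% parasitemia final, 37 C/5% CO2; decreased signal taken as growth inhibition.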
# Shiga inhibitor – inhibitors of Shiga toxin in Vero cells; Vero cells, Shiga toxin protein synthesis inhibition reporter; inhibition, % at 38.7 µM; 9.2% of 290,000 active; in the data active = inhibition mostly above about 28%, no sharp cut-off; inactive = mostly below about 43%; also: 0% is about no effect
# Numbers without * were called inactive; i = inactive; ? = inconclusive; . = no result shown; [ ] = another dose, or the depositor's remark. Unless noted, calls follow the shape of the dose curve; as a rule, active = well fitted inhibition curve with a large enough effect; inconclusive = small, poorly fitted or top-dose-only effect, or another doubt; inactive = no such curve, though single readings can be large or run the other way.
SMILES,Pf growth 96h,NS1 inh,CHX counter,Pf growth 48h,Shiga inhibitor
O=C(NCc1ccc(Cl)s1)C1CCC(=O)N(CCc2cccc(F)c2)C1 (stereo not drawn),-0.2%,3.2%,0.6,14.7%,-6.8
COc1cccc(C(=O)O/N=C(\N)c2ccncc2)c1,?,-19.4%,47.0*,-4.3%,71.5*
Cc1oc(-c2cccc(Cl)c2)nc1CN1CCC(C(=O)NCc2ccco2)CC1,-9.7%,-7.6%,9.5,4.5%,49.5
COc1ccc(C(=O)NCc2nnc(SCC(=O)N3CCCCCC3)o2)cc1OC,-14.0%,-2.1%,-1.7,4.7%,-4.5
CCOC(=O)c1c(NC(=O)CCS(=O)(=O)c2ccccc2)sc2c1CCN(C)C2,?,21.5%,7.3,?,22.6
COC(=O)c1cc2sccc2n1CC(=O)Nc1ccc(OC)c(OC)c1OC,20.0%,?,-1.3,2.08µM*,-5.2
COc1ccc(CN2CCCC(C(=O)N3CCCCC3)C2)cc1OC (stereo not drawn),22.0%,3.7%,0.9,31.0%,-5.5
Cc1cccc(/C(N)=N/OC(=O)Cc2cccc3ccccc23)c1,?,-50.0%,20.5*,-25.3%,27.7
CCCCOc1ccc(-n2nc(C)cc2C)nn1,?,-50.7%,28.6*,49.7%,54.8*
COc1ccc(C(=O)NC(=S)NC2CCSC2=O)cc1 (stereo not drawn),96.1%,28.5%,13.8,-11.6%,27.0*
O=C1N=C(N2C=CC(=C3C=CNC=C3)C=C2)/C(=C/N=NC(=O)c2ccccc2O)S1,2.8%,17.9%,25.9*,-24.0%,53.5*
Nc1nc(CSc2nc3ccccc3[nH]2)nc(N2CCOCC2)n1,-1.1%,4.3%,-3.6,-15.2%,-7.6
CCCN(CCC)S(=O)(=O)c1cccc(C(=O)N=c2sccn2C)c1,-39.0%,8.0%,-1.8,?,7.4
COc1ccc(-c2cn3cc(C(=O)NN)ccc3n2)cc1,4.65µM*,15.1%,23.6*,186.8%,41.7*
NNC(=O)c1ccc(Cn2cc(Br)cn2)cc1,?,?,-3.1,-3.6%,-16.8
Clc1ccc(N2N=C(c3cccs3)CC2c2ccco2)cc1 (stereo not drawn),2.62µM*,1.7%,37.0*,38.5%,6.8
Fc1ccc(/C=N/NC2=Nc3cccc4cccc2c34)cc1,2.4%,11.5%,43.0*,296.7%,81.3*
Cc1cccc(Nc2nc(-c3ccc4c(c3)OCCO4)cs2)c1,-87.1%,10.2%,43.6*,.,120.3*
CN(C)CCCNS(=O)(=O)c1ccc(NC2CCCCCC2)c([N+](=O)[O-])c1,?,-0.3%,-4.8,?,1.1
COc1ccc(CNC(=O)CN(C(=O)c2csnn2)c2cccc3ccccc23)cc1,?,9.7%,-2.7,-6.1%,-3.9
COc1cccc(N/C(SCc2ccccc2Cl)=C(/C#N)C(=O)NCc2cccs2)c1,?,2.4%,5.4,10.4µM*,-7.4
CN(C(=O)c1cccs1)c1ccc(OCC(=O)Nc2ccc(C(=O)O)cc2)cc1,9.9%,-0.3%,1.0,-7.8%,8.7
O=C(Nc1ccc2nsnc2c1)N1CCCCC1,21.8%,-6.5%,29.5*,.,54.8
COc1cccc(OC)c1OCCNCC1CSc2ccccc2O1 (stereo not drawn),.,-5.2%,.,.,.
COc1cc(OC)cc(C(=O)Nn2cc(C(=O)Nc3ccc(F)cc3F)c3ccccc3c2=O)c1,56.7%,-11.1%,-3.4,?,-19.7
SMILES,Pf growth 96h,NS1 inh,CHX counter,Pf growth 48h,Shiga inhibitor
COc1ccc([N+](=O)[O-])cc1-n1cccc1,194.8%,11.1%,-4.9,9.6%,-68.0
NS(=O)(=O)c1cccc(NC(=O)CSc2ccccn2)c1,.,4.8%,28.5*,46.0%,51.1
C/C(=N\NC(=O)c1ccc(Cn2cc([N+](=O)[O-])cn2)o1)c1cccc(NC(=O)c2cccnc2)c1,4.15µM*,9.7%,-2.6,-26.9%,33.2
COc1cccc(/C(N)=N/OC(=O)Cc2ccccc2[N+](=O)[O-])c1,?,.,26.8*,35.2%,113.3*
COc1ccc(CCNC(=O)C2CCN(c3ccc(N4CCOCC4)nn3)CC2)c(OC)c1,?,0.8%,-3.8,.,-7.6
COc1ccc2nc(SCC(=O)NCC(F)(F)F)[nH]c2c1,39.0%,-0.9%,-11.2,53.5%,19.0
COc1cc(/C=N/NC(=O)c2cccc([N+](=O)[O-])c2)ccc1OC(=O)c1ccco1,27.4%,.,7.2,-10.4%,40.2*
OC(CSc1ccc(F)cc1)CN1CCN(c2ccccc2)CC1 (stereo not drawn),-138.9%,2.0%,14.8,1.8%,27.4
CCOC(=O)C1CCCCN1S(=O)(=O)c1cc2c(cc1C)NC(=O)CO2 (stereo not drawn),1.4%,11.6%,-3.6,12.5%,11.0
CCC1CCc2c([nH]c3ccccc3c2=O)O1 (stereo not drawn),2.33µM*,-21.1%,-2.1,?,12.3
CCCCc1ccc(N=N/C(C(=O)Nc2cc(OC)c(NC(C)=O)cc2OC)=C(/C)O)cc1,4.65µM*,6.1%,-1.6,?,-9.0
CCN(CC)S(=O)(=O)c1ccc(NC(=O)c2nc3nc(C)cc(C)n3n2)cc1,?,3.5%,-5.5,?,1.6
Cc1ccc2nc(-c3ccccc3O)c(Nc3ccc4c(c3)OCCO4)n2c1,11.7µM*,19.5%,-2.9,11.7µM*,-5.1
C/C(=N\NC(=O)CN1CCCCC1)c1ccccc1O,31.7%,2.4%,23.2*,?,39.4*
Cc1c(C(=O)NC2CC(=O)N(c3ccc4c(c3)OCCO4)C2)cccc1[N+](=O)[O-] (stereo not drawn),3.2%,.,.,6.1%,.
c1ccc(-c2ccc(SCc3cccnc3)nn2)nc1,-16.7%,.,27.5*,153.6%,136.7*
COc1ccc(CC(=O)NCCS(=O)(=O)N2CCN(c3ccc(F)cc3)CC2)cc1OC,-23.2%,5.5%,-0.3,?,-10.5
COc1ccc2nc(NC(=O)c3cccs3)sc2c1,i,-38.5%,43.8*,268.7%,77.4*
S=C(N/N=C/c1ccccc1)N1CCOCC1,?,-13.5%,39.9*,-28.6%,56.7*
C(=N\Nc1cc(N2CCCCC2)ncn1)/c1ccco1,-7.8%,-18.5%,28.0*,40.6%,38.1*
C=CCN(c1ccc(C(=O)OC)cc1)S(=O)(=O)c1ccccc1,29.3%,.,33.2*,36.2%,92.2*
Cc1ccc(NC(=O)N2CCC(NC(=O)c3cccc(F)c3)CC2)cc1,-15.7%,0.1%,0.7,-31.0%,10.3
COc1ccc(CN(C(=O)c2oc3ccccc3c2C)C2CCS(=O)(=O)C2)cc1OC (stereo not drawn),6.6%,-16.0%,3.2,?,10.8
CCN(Cc1ccc(OC)c(COC)c1)CC1CCCN(CCc2cccc(F)c2)C1 (stereo not drawn),?,6.3%,2.9,10.4µM*,3.4
Cc1cc(C)c(NC(=O)Cn2nc(-c3ccccc3)nc2-c2ccccc2)c(C)c1,-9.0%,-3.2%,0.7,-6.1%,12.5
C/C(=N\NC(=O)c1ccc(Cn2cc(Br)cn2)o1)c1ccc(NC(=O)c2ccoc2C)cc1,?,-15.5%,38.7*,?,65.1*
Cc1cc(C)n(-c2ccc(OCC(=O)O)nn2)n1,?,-11.6%,5.5,9.2%,-13.0
O=C(c1cccs1)N1N=C(c2ccccc2)CC1c1ccccc1O (stereo not drawn),18.8%,11.5%,-1.2,3.29µM*,2.5
COc1ccc(Nc2ncnc3sccc23)c(OC)c1,6.7%,-17.9%,9.0,3.8%,18.5

# Bioassay records from PubChem BioAssay.
